Screens: PubChem BioAssay, National Center for Advancing Translational Sciences (NCATS)
JMJD2A Tudor: JMJD2A Tudor domain (human) inhibition | 390,000 compounds, 4.4% hits | O75164 | AlphaScreen JMJD2A-Tudor / H3K4me3 peptide binding | Potency, µM (highest dose often 114 µM), for inactives: top-dose activity change, negative = inhibition, most hits filed as inhibitors; also: % is scaled to controls: 0 for no effect and ±100 for the full control effect; nearly all actives have a fitted effect of over 50% in size
BAZ2B block: inhibitors of human BAZ2B bromodomain; Potency, µM (doses to about 114 µM), inactives show at the top dose activity change, negative = inhibition, most hits filed as inhibitors; AlphaScreen BAZ2B-H3K14Ac peptide displacement; 360,000 compounds, 4.4% hits; also: % is scaled to controls: 0 for no effect and ±100 for the full control effect; nearly all actives have a fitted effect of over 60% in size
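BAZ2B 50 nM plus b-H3(5-23)K14Ac 50 nM, PBS pH 7.4/0.01% Tween-20, 30 min RT; compound added (max 110 uM), 30 min RT; streptavidin donor/Ni-chelate acceptor beads 10 ug/mL final, 20 min dark; AlphaScreen read.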
G9a inh: blocks human histone lysine methyltransferase G9a | 350,000 compounds, 8.8% hits | Potency, µM (series often up to 102 µM), inactives show at the top dose activity, negative = inhibition, usual class: inhibitors | G9a H3K9 monomethylation, AlphaScreen, 2 h | AID 504332; also: % is scaled to controls: 0 for no effect and ±100 for the full control effect; nearly all actives have a fitted effect of over 75% in size
Target sequence (Q96KQ7 913-1193 limits assumed): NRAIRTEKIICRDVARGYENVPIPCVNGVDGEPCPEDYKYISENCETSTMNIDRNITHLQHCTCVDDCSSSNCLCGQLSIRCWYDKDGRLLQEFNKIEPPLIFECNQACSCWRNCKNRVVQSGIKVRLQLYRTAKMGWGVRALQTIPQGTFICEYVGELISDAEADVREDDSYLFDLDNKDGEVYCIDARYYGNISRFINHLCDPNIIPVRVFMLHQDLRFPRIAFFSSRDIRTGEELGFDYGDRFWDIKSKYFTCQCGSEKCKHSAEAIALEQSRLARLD
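AlphaScreen read-out: biotin-H3K9 peptide (500 nM) methylation by 20 nM enzyme with 20 uM SAM, 2 h at room temperature after 15 min compound preincubation; anti-monomethyl H3K9 antibody plus donor/acceptor beads, 10 min dark.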
GLS inhibitor: blocks human kidney-isoform glutaminase activity | O94925 | GLS enzymatic activity, qHTS titration | Potency, µM (highest dose often 45.5 µM), for the others: at the highest dose activity change, negative = inhibition, usual class: inhibitors | 410,000 compounds, 0.21% hits; also: % is scaled to controls: 0 for no effect and ±100 for the full control effect
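Compounds were pin-transferred onto hKGA, after which L-glutamine (1 mM solution) and a detection mix of glutamate oxidase, HRP and Amplex Red were added. Initial and 30 min RT fluorescence reads were collected.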
HP1b chromo inh: blocks HP1-beta chromodomain binding to methylated histone tails | P83916 | AlphaScreen HP1-beta / biotin-H3K9me3 peptide binding | Potency, µM (titrated, usually from 114 µM), without a hit: at the top dose activity change, negative = inhibition, actives largely listed as inhibitors | 390,000 compounds, 0.56% hits | AID 540317; also: nearly all actives have a fitted effect of over 70% in size
Target sequence (P83916 whole entry, looked up): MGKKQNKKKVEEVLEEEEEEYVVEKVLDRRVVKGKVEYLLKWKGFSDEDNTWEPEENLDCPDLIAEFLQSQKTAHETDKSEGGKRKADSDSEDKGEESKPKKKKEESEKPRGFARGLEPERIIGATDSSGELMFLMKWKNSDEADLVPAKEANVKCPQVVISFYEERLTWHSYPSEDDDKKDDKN
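HP1-beta protein (50 nM final) preincubated 30 min at room temperature with biotinylated H3(1-18)K9me3 peptide (50 nM) in PBS pH 7.4, 0.01% Tween-20, then compound added for 30 min. AlphaScreen streptavidin donor/nickel chelate acceptor beads (10 ug/mL final), 30 min dark, luminescence read.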
An asterisk follows results filed as active; ? = inconclusive; nt = no result shown; [ ] = dose if it differs, or a comment. Most compounds without a hit are left out; they make up all but 10% or so of the library. Calls follow the shape of the dose curve; as a rule, active = well fitted curve in the direction sought with a large enough effect; inconclusive = small, poorly fitted or top-dose-only effect, or another doubt; inactive = no such curve, though single readings can be large; an effect the other way counts as inactive or inconclusive. Potency is read from the fitted curve at half-maximal effect.

SMILES	JMJD2A Tudor	BAZ2B block	G9a inh	GLS inhibitor	HP1b chromo inh
CCOc1ccc(/C=N/NC(=O)c2ccccc2O)cc1CN1CC2CC(C1)c1cccc(=O)n1C2 (centres undefined)	-23%	-5%	-1%[0.501 µM]	14%	36%
CCn1nc([N+](=O)[O-])c(C(C#N)c2nc3ccccc3n2C)c(Cl)c1=O (centres undefined)	?	40µM*	?	9%	?
COc1ccc(C(=O)Nc2nc3c(s2)CCc2cc(OC)ccc2-3)cc1	-28%	-22%	6.3µM*	-3%	-12%
Clc1ccccc1OCCSc1nnc(-c2cccs2)o1	110%	111%	72%[59 µM]	-9%	193%
COc1ccc(CSCCc2n[nH]c(=S)n2-c2ccccc2)cc1	50µM*	?	?	4%	-3%
COc1ccccc1-c1cc(C(F)(F)F)nc(S(C)(=O)=O)n1	-8%	-6%	?	6%	90%
CC1=C(C(=O)Nc2ccc(F)cc2)C(c2ccc(C)o2)C2=C(CC(C)(C)CC2=O)N1 (centres undefined)	-6%	4%	50µM*	7%	26%
CC(C)CC(=O)Nc1c(C(=O)N2CCN(c3ccccc3F)CC2)oc2ccccc12	?	?	-29%[59 µM]	-11%	12%
Cc1ccc(N/C=C/C(=O)c2ccc(C)cc2)cc1	-15%[57.1 µM]	3%	?	0%	25%
CCOC(=O)c1ccc(CNC(=O)C2CCCCC2C(=O)OCC(F)(F)F)o1 (centres undefined)	6%[11.4 µM]	-9%	-4%[12.7 µM]	-21%	2%
CCC(Sc1nnc(-c2ccc(C)c(Cl)c2)n1CC)C(=O)Nc1nccs1 (centres undefined)	89µM*	3%	?	-1%	41%
CCOc1ccc(NC(=O)CN2CCN(S(=O)(=O)c3ccc(OC)cc3)CC2)cc1	-20%	-13%	-25%[59 µM]	1%	-10%
O=C1/C(=C\c2ccc(O)c(O)c2)N=C2CCCCCN12	3.2µM*	?	28µM*	2.5µM*	-4%
CCOC(=O)c1cc(C)n(-c2ccccc2)c1C	-29%	79µM*	4%	0%	1%
OC(c1ccccc1)c1nc(-c2ccc(Cl)cc2)cs1 (centres undefined)	nt	nt	nt	5%	nt
Cn1nc(CC#N)c2c(=N)n(N)cnc21	32µM*	nt	nt	-5%	2%
O=C(Nc1ccnn1C1CCN(Cc2ccccc2OC(F)F)CC1)c1cccnc1	-16%	-3%	2%	2%	31%
CCN1CCN(c2ccc(NC(=O)c3ccc(Br)o3)cc2)CC1	-11%	-20%	-2%	12%	23%
COC(=O)/C=C1\SC(N2CCOCC2)=C(c2ccc(OC)cc2)C1=O	-13%	45µM*	2µM*	3%	-9%
COc1ccc(OC)c(NC(=O)C2Cc3ccccc3CN2S(=O)(=O)c2ccc(F)cc2)c1 (centres undefined)	-12%	-12%	-32%[59 µM]	1%	29%
O=c1cc(CN2CCN(Cc3ccc(F)cc3)C(CCO)C2)[nH]c2ccccc12 (centres undefined)	-27%	-2%	25µM*	5%	21%
CSc1nc(N2CCOCC2)c2ccccc2n1	-8%	7%	-10%[59 µM]	2%	33%
NC(=O)CC(NC(=O)c1ccccc1)c1ccc(N2CCCCCCC2)c([N+](=O)[O-])c1 (centres undefined)	-35%	?	45µM*	-5%	9%
COC(=O)c1c(-c2ccc(C)cc2)csc1NC(=S)NC(=O)c1cc(OC)cc(OC)c1	0%	?	25µM*	15%	18%
COc1cc(OC)cc(C(=O)n2cnnc2N)c1	-6%	-32%	45µM*	-3%	35%
SMILES	JMJD2A Tudor	BAZ2B block	G9a inh	GLS inhibitor	HP1b chromo inh
COc1ccc(/C=C2/SC(=S)N(NS(=O)(=O)c3ccccc3)C2=O)cc1	?	-28%	?	?	1%
Cc1cc(=O)[nH]c(N/N=C/C(C)c2ccccc2)n1 (centres undefined)	1.1µM*	-27%	16µM*	4%	-4%
O=C1c2cccc([N+](=O)[O-])c2C(=O)N1CCO	6%	-12%	-37%	-2%	55%
CCCCCCSc1ccc([C@H]2N[C@@](CC(C)C)(C(=O)OC)[C@H]3C(=O)N(CC)C(=O)[C@@H]23)cc1	-10%	-4%	18%[2.33 µM]	-10%	40%
COc1cc(OC)cc(-c2c(Sc3ccccc3)c3cc(-c4ccc(SC)cc4)ccc3n2C)c1	nt	nt	nt	-3%	nt
Cc1nc2ncccn2c1-c1csc(Nc2ccc(O)cc2)n1	-25%	?	11µM*	-29%	20%
O=C(/C=C/c1ccco1)N(Cc1cccc(F)c1)C1CCS(=O)(=O)C1 (centres undefined)	-24%	-26%	40µM*	-2%	23%
C=CCc1ccccc1OCCNCc1ccccc1	0.89µM*	?	8.9µM*	-4%	?
Cc1ccc(-c2cc(C(=O)OCn3nnc4ccccc4c3=O)c3ccccc3n2)cc1	1%	-1%	16%[59 µM]	2%	38%
O=C(CNC(=O)c1ccccc1Cl)N/N=C/c1ccc2c(c1)OCO2	-11%	6%	52%	-3%	27%
CC1CC(C)CN(C(=O)COC(=O)c2cc([N+](=O)[O-])ccc2N2CCOCC2)C1 (centres undefined)	-25%	-11%	79µM*	37%	-1%
O=C1/C(=C/c2ccc(F)cc2)SC(=S)N1CC(=O)N1CCCCC1c1cccnc1 (centres undefined)	?	?	40µM*	0%	21%
COCCCN1C(=O)C(CC(=O)NCC2CCCCC2)CC(C(=O)N2CCOCC2)=C1C (centres undefined)	nt	nt	nt	-2%	nt
COc1ccc(C2C3=C(N=C4SCC(=O)N42)c2ccccc2CC3)cc1OC (centres undefined)	?	-8%	40µM*	-4%	-6%
CCN(CC)c1ccc(CNC(=O)C/C(C)=N/NC(=O)COc2ccc(C)cc2Br)cc1	?	45µM*	?	11%	?
CC(Oc1ccccc1)C(=O)N1CCN(Cc2cc(=O)n3nc(-c4ccccc4Cl)sc3n2)CC1 (centres undefined)	-15%	9%	35%[59 µM]	6%	15%[57 µM]
CS(=O)(=O)c1ccc(C(=O)Nc2ccccc2Cl)cc1	5%	0%	-6%	0%	43%
O=C(O)c1ccccc1-c1ccccc1C(=O)Nc1cccc(Br)c1	-16%	-25%	45µM*	0%	-24%
CCN1/C(=C/C=C/c2sc3ccccc3[n+]2CC)Sc2ccccc21	-1%	14µM*	?	9%	26%
COc1ccccc1NC(=O)Cn1c(=O)n(-c2ccc(C)cc2)c(=O)c2c1cnn2C	-1%	-1%	2%[59 µM]	2%	35%
O=c1[nH]c2ccc(NS(=O)(=O)c3ccc4ccccc4c3)cc2[nH]1	8%	-15%	50µM*	14%	35%
COc1ccc(N2CCN(C(=O)C(C)n3c(=O)cc(C(F)(F)F)c4c(C)nn(C)c43)CC2)cc1 (centres undefined)	-24%	35µM*	10µM*	18%	?
COc1ccc(OC)c(NC(=O)Cn2cc(C(=O)c3cccs3)c3ccccc32)c1	-23%	-17%[57.1 µM]	-3%[59 µM]	-3%	14%
